Test results reported in the supplement of paper PMC10849652.
The full data set covers some 8,800 targets. This sample favours those with a hit. About 0.5% of all pairs of compound and target were hits.

Tests used:
Test in all cases: log2 fold change, soluble protein after heating vs DMSO (PISA); higher = thermal stabilisation; K562 lysate, 10 uM; active = over 0.2 and 3.5 SD of the protein, either way, in both replicates (recomputed)
[1] = compound: NCC(=O)Nc1ccc(-n2nc(C(F)(F)F)cc2-c2ccc3c(ccc4ccccc43)c2)cc1
Method in brief: (§1)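 A 30 min treatment with 10 μM compound was applied to crude K562 extract at 1 mg/mL protein in PBS pH 7.4 with 1 mM MgCl2. Heating for 3 min spanned 48°C-58°C, after which aliquots were pooled, adjusted to 0.5% NP-40 at 4°C and spun at 21,000xg for 90 min. TMTpro 16plex LC-MS/MS of the supernatant, with channel sums equalised, gave values recorded as log-two fold change in thermal stability against solvent controls, from duplicates.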

[2] = compound: O=C(CCCCCCC(=O)Nc1ccccc1)NO [vorinostat]
Method in brief: as §1

[3] = compound: O=C(O)c1ccc2c(c1)nc(Nc1cccc(Cl)c1)c1ccncc12 [silmitasertib]
Method in brief: as §1

[4] = compound: O=C1NC(=O)C(c2cnc3ccccn23)=C1c1cn2c3c(cc(F)cc13)CN(C(=O)N1CCCCC1)CC2
Method in brief: as §1

[5] = compound: c1cn2cc(-c3ccc4cn[nH]c4c3)nc(Nc3ccc(N4CCOCC4)cc3)c2n1 [entospletinib]
Method in brief: as §1

Measured: log2 fold change

SSU72 (UniProt Q9NP77)
Chain of UniProt Q9NP77 (Q9NP77 whole entry, looked up): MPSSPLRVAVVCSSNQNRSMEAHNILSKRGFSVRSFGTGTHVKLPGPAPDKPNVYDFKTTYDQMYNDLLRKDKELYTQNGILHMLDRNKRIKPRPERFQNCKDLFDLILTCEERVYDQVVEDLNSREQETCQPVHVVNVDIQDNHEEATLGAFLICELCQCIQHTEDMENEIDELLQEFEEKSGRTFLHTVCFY
inactive: [1] 0.015 | [2] 0.112 | [3] -0.026 | [4] -0.021 | [5] -0.014

SSB (UniProt E7ERC4)
inactive: [1] -0.063 | [2] 0.012 | [3] 0.105 | [4] -0.11 | [5] -0.092

SSBP3 (UniProt Q9BWW4)
Chain of UniProt Q9BWW4 (Q9BWW4 whole entry, looked up): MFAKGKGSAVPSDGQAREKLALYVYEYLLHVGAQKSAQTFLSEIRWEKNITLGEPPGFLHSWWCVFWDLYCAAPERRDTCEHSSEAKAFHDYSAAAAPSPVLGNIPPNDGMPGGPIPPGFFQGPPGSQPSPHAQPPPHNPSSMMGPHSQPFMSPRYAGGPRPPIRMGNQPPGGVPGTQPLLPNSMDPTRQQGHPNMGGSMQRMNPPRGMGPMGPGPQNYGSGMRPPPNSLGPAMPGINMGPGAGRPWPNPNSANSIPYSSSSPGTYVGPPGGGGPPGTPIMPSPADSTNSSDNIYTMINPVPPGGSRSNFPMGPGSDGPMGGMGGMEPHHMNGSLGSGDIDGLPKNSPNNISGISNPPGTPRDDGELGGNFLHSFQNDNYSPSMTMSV
inactive: [1] -0.085 | [2] 0.061 | [3] -0.005 | [4] 0.088 | [5] 0.009

TANK (UniProt Q92844)
Chain of UniProt Q92844 (Q92844 whole entry, looked up): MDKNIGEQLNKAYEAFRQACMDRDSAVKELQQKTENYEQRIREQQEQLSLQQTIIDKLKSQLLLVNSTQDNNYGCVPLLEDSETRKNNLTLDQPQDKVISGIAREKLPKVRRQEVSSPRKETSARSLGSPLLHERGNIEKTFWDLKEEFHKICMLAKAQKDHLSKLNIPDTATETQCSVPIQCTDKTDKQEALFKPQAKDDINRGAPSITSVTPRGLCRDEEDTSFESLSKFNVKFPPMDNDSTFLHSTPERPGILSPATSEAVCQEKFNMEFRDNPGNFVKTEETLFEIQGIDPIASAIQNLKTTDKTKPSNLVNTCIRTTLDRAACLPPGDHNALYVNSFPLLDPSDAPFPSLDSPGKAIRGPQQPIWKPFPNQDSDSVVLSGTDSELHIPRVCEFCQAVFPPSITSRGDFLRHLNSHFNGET
inactive: [1] 0.041 | [2] -0.102 | [3] 0.124 | [4] 0.071 | [5] 0.132

SLC25A17 (UniProt O43808)
Chain of UniProt O43808 (O43808 whole entry, looked up): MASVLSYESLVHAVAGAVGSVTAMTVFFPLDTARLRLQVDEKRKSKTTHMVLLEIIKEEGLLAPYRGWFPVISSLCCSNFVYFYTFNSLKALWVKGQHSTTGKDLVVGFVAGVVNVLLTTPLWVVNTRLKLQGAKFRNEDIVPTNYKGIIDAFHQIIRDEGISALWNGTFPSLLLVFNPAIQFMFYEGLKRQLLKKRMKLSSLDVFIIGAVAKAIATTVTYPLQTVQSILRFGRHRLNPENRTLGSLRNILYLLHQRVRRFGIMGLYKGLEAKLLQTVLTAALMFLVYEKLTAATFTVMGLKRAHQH
inactive: [1] 0.021 | [2] 0.015 | [3] -0.026 | [4] -0.033 | [5] -0.027

SMC1B isoform 3 (UniProt Q8NDV3)
Chain of UniProt Q8NDV3 (Q8NDV3 whole entry, looked up): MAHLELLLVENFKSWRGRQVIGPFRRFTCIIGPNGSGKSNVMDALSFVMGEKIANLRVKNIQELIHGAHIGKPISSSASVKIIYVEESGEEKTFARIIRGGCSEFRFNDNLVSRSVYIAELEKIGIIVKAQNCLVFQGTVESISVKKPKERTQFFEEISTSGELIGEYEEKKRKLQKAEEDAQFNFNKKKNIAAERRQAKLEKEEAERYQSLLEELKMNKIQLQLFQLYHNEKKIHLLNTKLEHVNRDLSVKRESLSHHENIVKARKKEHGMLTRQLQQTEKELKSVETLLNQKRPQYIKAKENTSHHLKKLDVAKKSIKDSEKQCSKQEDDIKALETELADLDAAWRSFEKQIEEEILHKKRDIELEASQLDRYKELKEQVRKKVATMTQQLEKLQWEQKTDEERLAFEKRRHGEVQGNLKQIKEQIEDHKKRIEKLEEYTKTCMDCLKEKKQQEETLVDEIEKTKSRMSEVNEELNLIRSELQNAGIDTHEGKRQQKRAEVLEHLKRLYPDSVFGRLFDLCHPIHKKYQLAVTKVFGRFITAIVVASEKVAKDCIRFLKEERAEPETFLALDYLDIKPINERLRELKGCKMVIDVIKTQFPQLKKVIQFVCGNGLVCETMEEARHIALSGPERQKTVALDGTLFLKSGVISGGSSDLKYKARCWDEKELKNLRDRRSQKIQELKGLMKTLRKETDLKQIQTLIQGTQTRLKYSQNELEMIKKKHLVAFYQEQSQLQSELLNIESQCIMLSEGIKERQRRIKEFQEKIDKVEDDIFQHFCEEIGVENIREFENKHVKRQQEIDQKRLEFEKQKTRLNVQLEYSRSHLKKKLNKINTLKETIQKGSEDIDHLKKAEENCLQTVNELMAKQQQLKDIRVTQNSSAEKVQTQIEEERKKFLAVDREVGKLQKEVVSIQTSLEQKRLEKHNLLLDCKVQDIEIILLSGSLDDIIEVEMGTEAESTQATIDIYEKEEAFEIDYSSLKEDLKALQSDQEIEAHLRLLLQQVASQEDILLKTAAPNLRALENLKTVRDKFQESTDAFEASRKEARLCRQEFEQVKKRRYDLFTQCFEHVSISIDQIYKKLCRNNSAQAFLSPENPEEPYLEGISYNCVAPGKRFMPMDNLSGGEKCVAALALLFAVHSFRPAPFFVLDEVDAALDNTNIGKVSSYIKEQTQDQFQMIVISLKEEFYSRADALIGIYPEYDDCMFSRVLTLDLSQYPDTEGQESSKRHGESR
inactive: [1] -0.063 | [2] 0.068 | [3] -0.011 | [4] 0.026 | [5] 0.004

SLC25A44 (UniProt Q96H78)
Chain of UniProt Q96H78 (Q96H78 whole entry, looked up): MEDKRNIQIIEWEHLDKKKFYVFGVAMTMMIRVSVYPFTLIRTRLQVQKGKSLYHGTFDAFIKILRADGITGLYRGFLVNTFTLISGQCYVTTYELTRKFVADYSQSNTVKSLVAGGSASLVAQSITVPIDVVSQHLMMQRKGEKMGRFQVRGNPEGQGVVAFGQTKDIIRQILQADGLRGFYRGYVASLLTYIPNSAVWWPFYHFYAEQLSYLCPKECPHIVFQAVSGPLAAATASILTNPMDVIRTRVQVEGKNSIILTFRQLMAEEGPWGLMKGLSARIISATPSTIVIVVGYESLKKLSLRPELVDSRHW
inactive: [1] 0.13 | [2] 0.025 | [3] -0.02 | [4] -0.056 | [5] -0.026

SMIM8 (UniProt Q96KF7)
Chain of UniProt Q96KF7 (Q96KF7 whole entry, looked up): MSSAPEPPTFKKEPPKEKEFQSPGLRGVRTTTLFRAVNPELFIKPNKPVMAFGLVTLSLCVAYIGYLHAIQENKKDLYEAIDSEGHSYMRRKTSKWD
inactive: [1] -0.007 | [2] 0.092 | [3] -0.022 | [4] -0.029 | [5] -0.046

SMAP2 (UniProt Q8WU79)
Chain of UniProt Q8WU79 (Q8WU79 whole entry, looked up): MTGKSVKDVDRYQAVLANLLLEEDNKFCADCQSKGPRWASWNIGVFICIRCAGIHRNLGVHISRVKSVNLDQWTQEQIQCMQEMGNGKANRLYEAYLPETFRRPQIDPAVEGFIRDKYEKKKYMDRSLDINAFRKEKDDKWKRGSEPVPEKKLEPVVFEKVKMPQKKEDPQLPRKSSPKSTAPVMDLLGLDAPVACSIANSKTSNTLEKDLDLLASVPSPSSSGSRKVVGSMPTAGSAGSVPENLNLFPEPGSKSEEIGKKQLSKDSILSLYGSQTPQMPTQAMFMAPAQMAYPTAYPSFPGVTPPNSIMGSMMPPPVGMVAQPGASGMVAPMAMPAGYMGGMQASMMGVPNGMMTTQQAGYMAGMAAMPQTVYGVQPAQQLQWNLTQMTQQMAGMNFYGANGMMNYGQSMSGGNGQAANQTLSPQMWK
inactive: [1] 0 | [2] -0.032 | [3] 0.017 | [4] -0.04 | [5] -0.028
